High-throughput results as filed in PubChem BioAssay.
The full list was thinned out, with hits kept by preference.
NRP1-CendR mod: modulators of CendR peptide binding to human neuropilin-1. O14786. FAM-RPARPAR peptide binding to NRP-1, fluorescence polarization. inhibition, % at 25 µM. actives 0.85% (n = 360,000). AID 602438;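 active = inhibition or corrected inhibition above about 18%, plus a signal ratio from 0.5 to 1.5, limit read from the data, passing the limit was not always enough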
PDI inh: inhibitors of human protein disulfide isomerase; inhibition, % at 10 µM; AID 588391; P07237; actives 0.052% (n = 350,000); PDI insulin aggregation turbidity, A650, 90 min;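 active = mean inhibition across replicates of 30% or more, whatever share of single replicates reach that level; inconclusive = mean inhibition below 30% while every single replicate reaches 30%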
ARNT-TACC3 inh: ARNT/TACC3 interaction disruption; Q9Y6A5; AlphaScreen His-ARNT PAS-B/GST-TACC3 binding, luminescence; TACC3 fragment carries E629A point mutation; inhibition, % at 9.99 µM; actives 0.66% (n = 390,000);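 active = mean inhibition of replicates at least 50% and at least half of replicates each reaching 50%; inconclusive = half or more replicates reach 50% but mean below 50%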;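 also: 0% = complete ARNT plus TACC3 wells and 100% = ARNT alone without TACC3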
PglD inh: blocks C. jejuni PglD acetyltransferase activity; purified PglD enzyme, DTNB colorimetric CoA detection; inhibition, % at 12.5 µM; actives 0.098% (n = 360,000); in the data active = inhibition above about 16%, passing the limit was not always enough; inconclusive = no clear call, values can overlap the other calls
ALR inh: inhibitors of human sulfhydryl oxidase ALR; actives 3.8% (n = 290,000); purified ALR, DTT oxidation, H2O2 HRP-luminol luminescence; inhibition, % (test concentration not listed);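 active = mean replicate inhibition above about 79%, with every replicate also reaching it, limit read from the data; inconclusive = only one of the two criteria met; inactive = mean below limit and not every replicate reaching it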
Target sequence (P55789 whole entry, looked up): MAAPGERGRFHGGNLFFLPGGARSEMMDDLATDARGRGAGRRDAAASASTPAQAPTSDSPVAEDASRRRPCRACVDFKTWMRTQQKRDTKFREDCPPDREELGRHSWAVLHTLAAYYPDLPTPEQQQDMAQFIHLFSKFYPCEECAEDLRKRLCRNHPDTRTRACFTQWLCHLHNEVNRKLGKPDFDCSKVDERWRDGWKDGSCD
ERp5 block: ERp5 (human) disulfide isomerase inhibition; Q15084; ERp5 insulin aggregation, absorbance 650 nm, 90 min; inhibition, % at 9.99 µM; actives 0.05% (n = 350,000); AID 651711;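 active = mean replicate inhibition above about 25%, with every replicate also reaching it, limit read from the data, passing the limit was not always enough; inconclusive = only one of those two criteria met; inactive = neither criterion met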
Target sequence (Q15084 whole entry, looked up): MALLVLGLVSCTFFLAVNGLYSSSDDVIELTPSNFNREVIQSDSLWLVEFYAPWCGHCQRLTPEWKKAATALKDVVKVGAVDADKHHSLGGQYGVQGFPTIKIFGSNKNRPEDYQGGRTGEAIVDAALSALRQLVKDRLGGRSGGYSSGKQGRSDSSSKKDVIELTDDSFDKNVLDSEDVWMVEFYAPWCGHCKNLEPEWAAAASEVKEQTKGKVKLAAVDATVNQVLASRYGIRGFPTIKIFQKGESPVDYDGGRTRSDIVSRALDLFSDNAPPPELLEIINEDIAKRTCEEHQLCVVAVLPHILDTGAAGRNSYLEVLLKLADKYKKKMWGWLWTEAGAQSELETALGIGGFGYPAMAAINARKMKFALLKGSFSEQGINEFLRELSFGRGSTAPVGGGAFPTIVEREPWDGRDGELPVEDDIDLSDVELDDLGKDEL
Numbers without * were called inactive; ? = inconclusive; · = no result given; + = active, no number.

SMILES	NRP1-CendR mod	PDI inh	ARNT-TACC3 inh	PglD inh	ALR inh	ERp5 block
CCN(CC)CC#Cc1ccc(C)cc1	9.5	-1.4	-3.1	-6.4	0.0	-3.6
Cc1ccc(CN2C(=O)CCC2(C)c2nnnn2-c2c(C)cccc2C)cc1 (centres undefined)	7.0	·	·	·	·	-6.5
Cc1cccc(NC(=O)c2ccco2)c1C	4.0	-1.0	-6.7	1.1	4.6	-0.9
CC1CC(N(C(=O)c2ccco2)c2ccccc2)c2ccccc2N1 (centres undefined)	-0.7	-10.5	·	1.3	97.5*	·
CC(=O)N/C(=C\c1ccccc1)C(=O)Nc1ccc(O)cc1	6.1	-1.0	1.2	·	99.3*	-0.3
COc1cccc(NC(=O)CSCc2cc(=O)n3nc(C4CC4)sc3n2)c1	1.4	9.8	-2.3	-4.4	98.8*	-0.2
CCc1nnc(SCC(=O)Nc2ccc3c(c2)OCO3)n1CC	28.5*	10.6	-5.0	1.7	15.7	11.2
O=C(O)CN1C(=O)/C(=C\c2cccc(OCc3ccc(Cl)cc3Cl)c2)SC1=S	-125.2	12.8	-1.8	-1.2	98.5*	0.4
CCC(=O)N[C@@H]1CC[C@H](CC(=O)NCc2ccccc2OC)O[C@@H]1CO	·	·	-2.0	2.9	·	-5.6
O=C(Nc1ccc(S(=O)(=O)NCC2CCCO2)cc1)c1ccc(Cl)cc1[N+](=O)[O-] (centres undefined)	-1.3	1.7	1.4	·	-17.7	3.1
O=C(NC(=S)N1CCN(c2ccccc2)CC1)c1c(F)cccc1F	1.1	-5.4	0.0	-0.1	98.8*	1.4
CC(=O)Nc1ccc(SCc2ncc(-c3ccccc3)o2)cc1	6.6	-8.0	-4.3	4.7	98.6*	1.9
COc1ccc(N2CCN(CC(=O)NCc3ccc(Cl)cc3)CC2)cc1	-4.7	1.0	3.2	-5.6	88.6*	2.4
CCCC(=O)Nc1ccc2c(c1)OC[C@H](C)N(Cc1ccc(-c3ccccn3)cc1)C[C@@H](C)[C@H](OC)CN(C)C2=O	·	·	-0.7	4.5	·	-5.0
Cc1ccc(F)cc1NC(=O)COC(=O)C1CC2CCCC(C1)C2=O (centres undefined)	30.0*	5.4	·	0.5	·	-2.8
COc1cc(C=C2C(=O)C=CC2=O)ccc1O	-142.2	·	·	·	·	-2.0
O=C(Nc1ccccc1)N1CCCCN2[C@H](CO)[C@@H](c3ccc(C#CC4CC4)cc3)[C@@H]2C1	·	·	+	-1.6	·	-6.0
CCC(=O)Nc1ccc2c(c1)OC[C@H](C)N(C(=O)Cc1ccccn1)C[C@H](C)[C@H](OC)CN(C)C2=O	·	·	1.5	1.1	·	3.4
O=C(Nc1ccc2c(c1)[C@H]1C[C@@H](CC(=O)N3CCc4ccccc4C3)O[C@@H](CO)[C@H]1O2)C1CCC1	·	·	-0.5	-1.6	·	5.6
CCOC(=O)C1=C(C)N(CCCC(=O)O)C(=O)NC1c1ccc(Br)cc1 (centres undefined)	·	·	·	·	-3.5	1.9
COc1ccc2[nH]cc(C(=O)CNc3nc(C)cs3)c2c1	-7.2	4.3	-9.6	-2.4	81.2*	·
O=C(NCCCn1ccnc1)C(=O)NCC1OCCN1S(=O)(=O)c1ccc2c(c1)OCCO2 (centres undefined)	5.4	10.6	64.1*	·	-5.9	4.1
CC(C)Cn1nc(NS(=O)(=O)c2cccc3nonc23)c2cc3ccccc3nc21	-0.2	3.6	1.9	-2.4	97.3*	1.8
CCCC(=O)Nc1ccc2c(c1)C(=O)N(C)C[C@@H](OC)[C@H](C)CN(C(=O)CN(C)C)[C@H](C)CO2	·	·	-3.6	-1.7	·	2.7
COCCNC(=S)N(CCc1c(C)[nH]c2ccccc12)Cc1cccnc1	11.5	8.3	1.9	1.6	97.0*	8.1
SMILES	NRP1-CendR mod	PDI inh	ARNT-TACC3 inh	PglD inh	ALR inh	ERp5 block
COc1ccc(NC(=O)N2C[C@@H](O)COC[C@@H]3O[C@@H](CC(=O)NCc4ccccc4OC)CC[C@H]32)cc1	·	·	0.3	-1.9	·	7.6
N#Cc1cccc(-c2ccc3c(c2)[C@H]2[C@H](CCN2Cc2cncnc2)[C@@H](CO)N3)c1	·	·	0.3	0.1	·	·
COc1ccc(/C=N/NC(=O)c2cc(-c3cccn3C)n[nH]2)cc1OC	0.4	-0.1	1.8	·	·	·
COc1ccc2cc(C(=O)/C=C/c3cc(OC)c(OC)c(OC)c3)ccc2c1	26.6*	7.6	13.6	-1.6	·	-1.2
Cc1ccc(C(=O)OCC(=O)NCCNC(=O)COC(=O)c2ccc(C)s2)s1	-10.5	0.0	-0.8	4.3	-1.5	-2.2
CC(C)COC(=O)N(C)C[C@H]1OCc2ccccc2-c2c(n(C)c3ccccc23)C(=O)N([C@@H](C)CO)C[C@@H]1C	·	·	4.5	0.7	·	-1.3
Cc1ccsc1-c1nc(CSCC(=O)NCc2ccc3c(c2)OCO3)c(C)o1	-4.2	·	-0.6	-2.7	98.9*	2.9
CCCNC(=O)N(C)C[C@H]1Oc2ncc(-c3ccc(C(=O)N(C)C)cc3)cc2C(=O)N([C@H](C)CO)C[C@@H]1C	·	·	-5.0	4.1	·	3.5
CO[C@@H]1CN(C)C(=O)c2ccc(NS(C)(=O)=O)cc2OC[C@@H](C)N(C(=O)C2CCOCC2)C[C@H]1C	·	·	-8.3	18.3*	·	-5.8
O=C(CSc1nc2ccccc2s1)Nc1ncccn1	3.5	0.8	·	1.0	98.1*	·
CCS(=O)(=O)c1nn2c(N)c(/C=C3/C=CC(=O)C(OC)=C3)c(=O)nc2s1	-172.1	6.4	-9.8	·	99.9*	·
O=S(=O)(Nc1cccc2ccccc12)c1cccc2nonc12	4.4	8.6	-4.2	0.4	17.2	0.7
O=C(O)c1ccc(-n2c(-c3ccc(Br)cc3)n[nH]c2=S)cc1	8.0	-14.7	-1.2	·	92.5*	·
CN1CCCN(S(=O)(=O)c2ccccc2)c2nc3ccccc3nc21	-32.9	2.2	·	-2.5	·	0.5
C[C@H](O)C#Cc1cnc2c(c1)C(=O)N([C@H](C)CO)C[C@H](C)[C@@H](CN(C)CC1CCCCC1)O2	·	·	-7.6	2.8	·	·
COc1ccccc1NC(=O)C/C(C)=N/NC(=O)c1ccccn1	9.1	-2.0	34.6	2.0	·	4.9
Nc1ccc(Oc2ccc3c(c2)OCO3)cc1	0.3	8.6	-6.1	·	98.9*	6.0
C[C@@H]1CN([C@@H](C)CO)C(=O)c2cc(NC(=O)c3ccccc3)ccc2O[C@@H](C)CCCCO[C@@H]1CN(C)S(=O)(=O)c1ccc(Cl)cc1	·	·	17.9	0.0	·	7.3
CC(C)(C)c1nnc2sc(SCCN3C(=O)c4ccccc4C3=O)nn2c1=O	-7.8	4.1	-2.2	0.5	98.7*	·
CN(CC(=O)NCCN1CCN(c2ccccc2)CC1)S(=O)(=O)c1ccc2c(c1)CCC(=O)N2	-1.3	-4.5	-1.1	0.2	98.0*	-2.2
Cc1ccc(CSc2ccc3nnc(-c4ccccn4)n3n2)cc1	-1.2	3.7	11.4	·	·	1.9
Nn1c(SCC(=O)Nc2ccc3c(c2)OCO3)nncc1=O	-0.1	-1.0	0.2	4.0	98.3*	-2.5
